Records with an inconclusive call do not appear. Activity calls are given as the source filed them. Calls come from the whole dose curve; as a rule, active = well fitted curve in the direction sought with a large enough effect in the signal ratio in the repeat runs (not every such curve was filed as active); inconclusive = weak or mixed curves, or a change in a side signal; inactive = no such curve, though single readings can be large or run the other way; the % refers to the signal ratio.
Assay: qHTS assay to identify small molecule agonists of the NFkB signaling pathway (AID 1159509)
Settings: NFkB-bla ME-180 cells, beta-lactamase FRET ratio, 5 h; series mostly up to 61 µM
Excerpt: National Center for Advancing Translational Sciences [NCATS]
NIH Chemical Genomics Center [NCGC]
U.S. Environmental Protection Agency [EPA]
National Institutes of Environmental Health Sciences [NIEHS]
National Toxicology Program [NTP]
U.S. Food and Drug Administration [FDA]
Transcription factors and their stimulated target gene expression play pivotal roles across many cellular processes including responses to environmental stimuli. Proper regulation of associated pathways is critical to maintain cell health and function. Constitutive activation of transcription factor pathways has been implicated in tumors as it may block cellular functions such as apoptosis and lead to invasion and metastasis. One important transcription factor that stimulates gene expression in response to cytokines, UV radiation, and other stimuli is nuclear factor-kappa B (NFkB). To measure activation of the NFkB pathway, the CellSensor NFkB-bla ME-180 cell line (Life Technologies, Carlsbad, CA) that stably expresses beta-lactamase reporter gene under the regulation of a NF-kB response element was used. This assay allows measurement of the NFkB pathway activity induced by compounds in a ME-180 cell line. This system quantitates NF-kB activity using a FRET-based assay system where beta-lactamase expression disrupts FRET, allowing for fluorescent measurement of activity. This cell line has been used to screen the Tox21 10K compound library and to identify compounds that induce the NFkB pathway activity.
Tox21 Assay Protocol Summary:
NFkB-bla ME-180 cells were dispensed at 2,000 cells/6 uL of assay medium per well into black wall/clear-bottom 1536-well plates using a Multidrop Combi (ThermoFisher Scientific, Waltham, MA) dispenser. After the assay plates were incubated at 37 C and 5% CO2 for an overnight, 23 nL of compounds dissolved in DMSO, positive controls or DMSO only was transferred to the assay plate by a Pintool station (Kalypsys, San Diego, CA). The assay plates were incubated at 37 C and 5% CO2 for 5 hr. One uL of LiveBLAzer B/G FRET substrate (Life Technologies) was added using a Flying Reagent Dispenser (Aurora Discovery, San Diego, CA) and the plates were incubated at room temperature for 1.5 hr. Fluorescence intensity (405 nm excitation, 460 nm and 530 nm emissions) was measured using an Envision plate reader (PerkinElmer, Shelton, CT).

Structure (SMILES) | outcome
Nc1cc(-c2ccncc2)c[nH]c1=O | inactive
COC(=O)c1ccc(C(=O)OC)cc1 | inactive
OCC#CCO | inactive
O=C(O)c1cc(-c2ccccc2)nc2ccccc12 | inactive
CC1=CC[C@H]2C[C@@H]1C2(C)C | inactive
Oc1c(Cl)cc(Cl)c(Cl)c1Cl | inactive
CC1=C(CC(=O)O)c2cc(F)ccc2/C1=C\c1ccc(S(C)=O)cc1 (stereo not given) | inactive
CC1(C)O[C@@H]2C[C@H]3[C@@H]4C[C@H](F)C5=CC(=O)CC[C@]5(C)[C@H]4[C@@H](O)C[C@]3(C)[C@]2(C(=O)CO)O1 | inactive
CNC[C@H](O)[C@@H](O)[C@H](O)[C@H](O)CO | inactive
Cc1cc(Cc2ccc(N)c(C)c2)ccc1N | inactive
C=C(C)C(=O)OCCCCCCCCCCCC | inactive
O=S(=O)(O)c1cc(S(=O)(=O)O)c2c(N=Nc3ccccc3)c(O)ccc2c1 | inactive
C=C1CC[C@H](O)CC1=C/C=C1\CCC[C@]2(C)[C@@H]([C@H](C)/C=C/[C@H](C)C(C)C)CC[C@@H]12 | inactive
O=C(c1ccc(O)cc1)c1ccc(O)cc1O | inactive
Oc1ccc(OCc2ccccc2)cc1 | inactive
CCCCCC/C=C/CCCCCCCC(=O)O | inactive
Clc1ccc(Cl)c(Cl)c1Cl | inactive
CCCCCCOC(C)=O | inactive
Cc1ccc(N)c(S(=O)(=O)O)c1 | inactive
COCC(C)O (stereo not given) | inactive

Structure (SMILES) | outcome
CCCCOCCO | inactive
OC[C@@H](O)[C@@H](O)[C@H](O)[C@@H](O)CO | inactive
O=C1CCCCC1 | inactive
CCOC(=O)C1OC1c1ccccc1 (stereo not given) | inactive
CC1(C)CC(N=C=O)CC(C)(CN=C=O)C1 (stereo not given) | inactive
CC#C[C@]1(O)CC[C@H]2[C@@H]3CCC4=CC(=O)CCC4=C3[C@@H](c3ccc(N(C)C)cc3)C[C@@]21C | inactive
Cc1cc(O)c2c(c1)C(=O)c1cc(O)cc(O)c1C2=O | inactive
Cn1c([N+](=O)[O-])cnc1COC(N)=O | inactive
OCCOCCOCCOCCO | inactive
CCCCCCCCCCCCN | inactive
O=c1c(-c2ccc(O)cc2)coc2cc(O)ccc12 | inactive
O=C1N=C(O)CN1/N=C/c1ccc(-c2ccc([N+](=O)[O-])cc2)o1 | inactive
CC(C)Cc1ccccc1 | inactive
OCC1CCCO1 (stereo not given) | inactive
C[C@@H]1O[C@@H](OC[C@H]2O[C@@H](Oc3c(-c4ccc(O)c(O)c4)oc4cc(O)cc(O)c4c3=O)[C@H](O)[C@@H](O)[C@@H]2O)[C@H](O)[C@H](O)[C@H]1O | inactive
CC1=C(/C=C/C(C)=C/C=C/C(C)=C/CO)C(C)(C)CCC1 | inactive
CCc1ccc(O)cc1 | inactive
O=[N+]([O-])c1cccc(Cl)c1 | inactive
Clc1cc(Cl)c(Cl)cc1Cl | inactive
c1ccc2ccccc2c1 | inactive
